# Reference: PubChem BioAssay (NCATS)
# Unmarked numbers belong to inactive results. The source made the active and inactive calls. How the calls were made is not given here.
# Test system: HIV-1 nucleocapsid protein NCp7 (binding to TG oligonucleotide)
# Test: HIV Nucleocapsid (AID 346);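 further: potency is for inhibitors that block NC binding and lower polarization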
# Conditions: HIV-1 NC / fluorescein-TGTGTGTG probe, fluorescence polarization
# How it was run: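 10 nM TG4xF probe with 100 nM nucleocapsid protein in high-salt Hepes pH 7.5 (250mM NaCl) containing 1uM ZnCl2 and reducing agents. Compound inhibition of binding was read as fluorescein polarization after 1 hr at room temperature.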
# Potency means the concentration at half of the fitted maximal effect.
row,Compound,Potency
1,N#CCCn1c(=O)cnc2cnc(N3CCOCC3)nc21,> 20 µM
2,Cc1cnc(CNc2ccnc(-c3ccccc3CN(C)C)n2)cn1,> 20 µM
3,Cn1cc(-c2nc3cncnc3n(C3CC3)c2=O)c2ccccc21,> 20 µM
4,O=C(c1cccc(F)c1)N1CCC2(CC1)CN(c1ccc(-c3ccccc3)cc1)C2,> 20 µM
5,COc1ccccc1-c1ccc2ncnc(N(C)Cc3ccco3)c2c1,> 20 µM
6,CS(=O)(=O)Nc1cccc(-c2nc(NCc3ccccc3)c3ccccc3n2)c1,> 20 µM
7,N#CCCn1c(=O)cnc2cnc(Oc3cccc(Cl)c3)nc21,> 20 µM
8,O=C(c1csnn1)N1CCC2(CC1)CCN(c1ncccn1)CC2,> 20 µM
9,O=C(c1csnn1)N1CCC2(CCCN(c3ccc(-c4ccccc4)cc3)C2)CC1,> 20 µM
10,O=c1c(CCc2ccccc2)nc2cncnc2n1Cc1ccc(F)cc1,> 20 µM
11,O=c1cnc2cnc(N3CCOCC3)nc2n1C[C@H]1CCCO1,> 20 µM
12,CC(C)CN1CC2(CCN(C(=O)c3cnccn3)CC2)C1,> 20 µM
13,CN1CCN(c2nc(-c3cccnc3)nc3ccccc23)CC1,> 20 µM
14,Cc1noc(C)c1C(=O)N1CCC[C@@]2(CCN(C(=O)Nc3cccc(C#N)c3)C2)C1,> 20 µM
15,Cc1cccc(CNc2cc(-c3cccnc3)ncn2)c1,> 20 µM
16,CCNc1ncc2ncc(=O)n(Cc3ccc(F)cc3)c2n1,> 20 µM
17,COc1cccc(Nc2ncc3nc(-c4cc(F)cc(F)c4)c(=O)n(C4CC4)c3n2)c1,> 4 µM
18,COc1cccc(-c2nccc(-n3ccnc3)n2)c1,> 20 µM
19,CN(C)c1ncc2nc(-c3cccs3)c(=O)n(C3CC3)c2n1,0.297 µM (active)
20,Cn1c(=O)c(CCc2ccccc2)nc2cnc(N3CCOCC3)nc21,> 20 µM
21,CN(C)C(=O)c1ccc(-c2cncnc2NC2CCNCC2)cc1,> 20 µM
22,COc1ccccc1-c1ccc2ncnc(NCc3cnc(C)cn3)c2c1,> 20 µM
23,COc1ccccc1-c1cncnc1NCc1cccs1,> 20 µM
24,CC(=O)N1CCC2(CCCN(Cc3cc(C(F)(F)F)cc(C(F)(F)F)c3)C2)CC1,> 20 µM
